Screening data as filed in PubChem.
The list is not random: actives were taken first. Their share in the collection is about 1.5%.
BLM helicase inh: blocks DNA unwinding by human BLM helicase | recombinant BLM DNA unwinding, fluorescence dequenching | Potency, µM (doses to about 56.1 µM), for the others: top-dose activity change, negative = inhibition, hits mostly inhibitors | 350,000 tested, 0.2% active;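 further: potency means the concentration at half of the fitted maximal effect; plate controls were vehicle for no effect and no enzyme for full effect; nearly all actives have a fitted effect of over 35% in size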
PI5P4Ka inh: blocks human PI5P4K alpha kinase activity; P48426; PI5P4Kalpha enzyme, ADP-Glo luminescence, 60 min; hits give low values; max response, %; 330,000 tested, 1.2% active; active means max response of -50% or lower; inconclusive means between -30% and -50%; inactive means -30% or higher; further: value at the top dose of about 77 µM; on the % scale 0 is the no-effect control and ±100 the full control effect
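Reactions run in 0.038 M HEPES pH 7.4, 0.28 mM EGTA, 0.1% CHAPS and 5% DMSO, with PI5P4Kalpha, substrate, compound and 5 microM ATP final, one hour at room temperature. Readout is ADP-Glo luminescence.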
RECQ1 inh: RECQ1 (human) helicase inhibition; P46063; Potency, µM (titrated, usually from 57.3 µM), without a hit: at the highest dose activity, negative = inhibition, usual class: inhibitors; 240,000 tested, 0.54% active; AID 2549; RECQ1 DNA unwinding, red fluorescence kinetic read;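 further: potency means the concentration at half of the fitted maximal effect; plate controls were vehicle for no effect and no enzyme for full effect; nearly all actives have a fitted effect of over 30% in size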
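RECQ1T1 50 nM; forked duplex (20 bp + 30-nt ss tails) 200 nM, ATP 2 mM final; pH 8.0, 2 mM MgCl2, 2.5 ug/ml poly(dI-dC); 15 min compound preincubation; discontinuous kinetic read over 2 h at RT.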
FEN1 inh-1: human FEN1 inhibition; P39748; Recombinant FEN1 flap cleavage, fluorescence, 15 min; Potency, µM (top dose mostly 114 µM), inactives show at the top dose activity change, negative = inhibition, actives largely listed as inhibitors; 390,000 tested, 0.35% active; further: potency means the concentration at half of the fitted maximal effect; on the % scale 0 is the no-effect control and ±100 the full control effect; nearly all actives have a fitted effect of over 65% in size
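Reaction started by adding substrate (50 nM final) to 10 nM enzyme after 15 min room-temperature compound preincubation. Reads at 0 and 15 min, with data normalized and fitted to a four-parameter Hill equation.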
GCN5L2 inh: GCN5L2 (KAT2A) acetyltransferase inhibition; 390,000 tested, 0.21% active; Q92830; GCN5L2 HAT assay, ThioGlo1 CoA-SH fluorescence; Potency, µM (top dose mostly 58.9 µM), for the others: top-dose activity change, negative = inhibition, most hits filed as inhibitors; further: potency means the concentration at half of the fitted maximal effect; on the % scale 0 is the no-effect control and ±100 the full control effect
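Preincubate 20nM GCN5L2 with compound 15 min, RT → add 50uM ThioGlo1 + 75uM H3(1-25) + 70uM acetyl-CoA → read fluorescence 0 and 20 min. Primary qHTS; fluorescent artifacts likely.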
APEX1 inh: APE1 (human) endonuclease inhibition | P27695 | recombinant APE1, TAMRA/BHQ-2 abasic DNA cleavage fluorescence | Potency, µM (series often up to 65.8 µM), for the others: top-dose activity change, negative = inhibition, most hits filed as inhibitors | 350,000 tested, 0.35% active;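 further: potency means the concentration at half of the fitted maximal effect; plate controls were vehicle for no effect and reference inhibitor for full effect; nearly all actives have a fitted effect of over 55% in size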
Target sequence (P27695 whole entry, looked up): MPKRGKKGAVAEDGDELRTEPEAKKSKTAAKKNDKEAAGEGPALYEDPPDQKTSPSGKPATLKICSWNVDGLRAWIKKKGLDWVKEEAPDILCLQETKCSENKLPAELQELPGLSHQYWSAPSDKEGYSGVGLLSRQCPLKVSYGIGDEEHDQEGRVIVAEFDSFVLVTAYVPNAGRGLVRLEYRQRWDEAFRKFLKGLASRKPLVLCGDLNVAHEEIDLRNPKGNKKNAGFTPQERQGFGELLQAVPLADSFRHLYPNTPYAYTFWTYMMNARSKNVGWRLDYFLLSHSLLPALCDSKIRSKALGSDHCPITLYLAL
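Quantitative HTS: incision of a TAMRA/BHQ-2 double-stranded substrate bearing a tetrahydrofuran abasic site by 0.75 nM APE1 raises fluorescence. Substrate 50 nM final, added after 15 min compound preincubation at room temperature; progress as third-minus-first kinetic read difference.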
FEN1 inh-2: FEN1 inhibition, cherry-pick retest; shares compounds with FEN1 inh-1; FEN1 flap cleavage, TAMRA/BHQ2 fluorogenic DNA substrate; Potency, µM, usual class: inhibitors; 880 tested, 79% active; further: potency means the concentration at half of the fitted maximal effect; nearly all actives have a fitted effect of over 60% in size
* marks the source's active call; other numbers are inactive results; i = inactive; ? = inconclusive; nt = no result shown; [ ] = another dose, or the depositor's remark. Unless noted, the call rests on the fitted dose curve; in most records, active means well fitted curve in the direction sought with a large enough effect; inconclusive means small, poorly fitted or top-dose-only effect, or another doubt; inactive means no such curve, though single readings can be large; an effect the other way counts as inactive or inconclusive.

SMILES | BLM helicase inh | PI5P4Ka inh | RECQ1 inh | FEN1 inh-1 | GCN5L2 inh | APEX1 inh | FEN1 inh-2
Cc1ccc(NC(=O)COC(=O)c2ccc([N+](=O)[O-])o2)cc1S(=O)(=O)N1CCCCC1 | -1.4% | 1.7 | -1.5% | ? | -16.3% | -6.9% | 26.9*
CCCCN(CC)CCNC(=O)c1cc2c(-c3ccc(Cl)cc3)nn(C)c2s1 | 156.2% | 8.3 | nt | 44.7µM* | -10.9% | -25.9% | 37.9*
Cc1ccc2c(c1)C(c1ccc(F)cc1)N(C(=O)C(C)C)CC(=O)N2 (stereo not drawn) | -0.5% | nt | nt | -3.9% | 1.8% | nt | nt
O=C(NNc1cc(N2CCOCC2)nc(N2CCOCC2)n1)c1ccc([N+](=O)[O-])cc1 | ? | 6.5 | -17.7% | -0.9% | 9.0% | 22.8% | ?
CCOc1ccc(/C=c2\sc3nc(-c4ccco4)nn3c2=O)cc1OCC | 0.9% | -18.0 | i | 0.8% | -1.7% | 15.7% | nt
O=C1NC(=O)/C(=C/c2ccc(-c3cccc([N+](=O)[O-])c3)o2)S1 | ? | -51.2* | nt | ? | -14.0% | 13.4µM* | ?
COc1cccc2c1-c1c(O)cccc1C2=O | -7.1% | 4.9 | nt | -21.1% | -24.3% | 3.4% | nt
COc1ccc(-c2nn(C)c3sc(C(=O)NCCN(C)C)cc23)cc1OC | 0.9% | 4.8 | nt | 17.8µM* | ? | -40.4% | 30.1*
O=C(O)CN1C(=O)/C(=C\c2cc(Br)ccc2OCc2ccccc2Cl)SC1=S | ? | 0.2 | nt | ? | ? | -65.0% | nt
CCOc1ccc(N=Cc2c(C)[nH]n(-c3nc4ccccc4[nH]3)c2=O)cc1 | -27.1% | -18.8 | -2.2% | ? | -24.7% | 0.5% | ?
Cc1cc(N/N=C/c2ccc(O)cc2)c2cccc(C)c2n1 | ? | -15.4 | nt | ? | -15.3% | ? | 37.9*
CC(Cl)C(=O)NN=C(c1ccccc1)c1ccccc1 (stereo not drawn) | -4.8% | 0.4 | i | -10.9% | 1.2% | 19.8% | nt
CC(N)C(=O)NCC(=O)NC1CSSCC(C(=O)O)NC(=O)C(CO)NC(=O)C(C(C)O)NC(=O)C(Cc2ccccc2)NC(=O)C(C(C)O)NC(=O)C(CCCCN)NC(=O)C(Cc2c[nH]c3ccccc23)NC(=O)C(Cc2ccccc2)NC(=O)C(Cc2ccccc2)NC(=O)C(CC(N)=O)NC(=O)C(CCCCN)NC1=O (stereo not drawn) | 4.9% | nt | nt | nt | 6.1% | nt | nt
COc1ccc(OC)c(-c2nnc3n2N=C(c2ccc(OC)c(O[C@H]4CCOC4)c2)CS3)c1 | nt | nt | nt | nt | nt | -4.6% | nt
CN(C)CCCNC(=O)c1ccc(-c2cc(O)c3ncccc3c2)cc1 | nt | nt | nt | 50.1µM* | -3.6% | -26.6% | ?
C#CCOc1ccc(C(=O)N(C)c2ccccc2I)cc1 | -4.6% | nt | i | 8.4% | nt | -1.5% | nt
CN(C)c1ccc(/C=C2/C[N+](C)(C)C/C(=C/c3ccc(N(C)C)cc3)C2=O)cc1 | nt | -16.4 | nt | ? | nt | nt | ?
Cc1c(C(=O)N2CCC(C)CC2)c(S(=O)(=O)N2CCN(c3ccc(Cl)cc3)CC2)c(C)n1C | -3.1% | nt | nt | -14.1% | -11.2% | nt | nt
Cc1cc2oc3cc(NCCC4CCCN4C)ccc3c(=O)c2cc1C (stereo not drawn) | nt | -11.6 | nt | 35.5µM* | nt | nt | 33.8*
CCCN(CCC)CCCNC(=O)c1cc2c(-c3ccc(OC)c(OC)c3)nn(C)c2s1 | -7.7% | -1.2 | nt | 28.2µM* | -5.8% | -26.8% | 26.9*
O=C(NNc1ccccc1F)c1sccc1Cl | nt | nt | nt | -6.0% | nt | nt | nt
c1cnc(N2CCN(c3ncc4c(n3)CCNC4)CC2)nc1 | 14.6% | nt | nt | 7.6% | -12.3% | nt | 15.1*
CCC1S/C(=N/C(=O)NC2CCCCC2)NC1=O (stereo not drawn) | 2.6% | -0.9 | -9.0% | -3.7% | -2.2% | 0.8% | nt
CCOC(=O)CNC(=O)C1CCCCC1 | nt | nt | nt | -2.1% | nt | nt | nt
NC(=O)c1ccc2c(=O)c(O)c(-c3cc(Cl)c(N)c(Cl)c3)[nH]c2c1 | -13.6% | -6.4 | nt | 56.2µM* | -6.4% | 6.2% | 37.9*
CCN(CC)CCCNc1ccc2ncn3c4ccc(O)cc4c(=O)c1c23 | nt | -24.1 | nt | 10µM* | nt | nt | 8.49*
